The source of these data is PubChem BioAssay (EPA / NIEHS).

Read-out in assay [1]: Interleukin-6 (IL6), IL6 (gene 3569)
In words: BSK_CASM3C_IL6: BioMAP Diversity Plus: CASM3C Assay for Interleukin-6 (IL6) Biomarker Activity for (AID 2283040). The note with it: primary human coronary artery smooth muscle cells; actives raise or lower the signal.

Read-out in assay [2]: Tissue plasminogen activator (tPA), PLAT (gene 5327)
In words: BSK_BE3C_tPA: BioMAP Diversity Plus: BE3C Assay for Tissue plasminogen activator (tPA) Biomarker Activity (AID 2283041).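 Note: tPA level quantified by ELISA one day after compound addition.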 The note with it: primary human bronchial epithelial cells; actives raise or lower the signal. Summed up: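 Human primary bronchial epithelial cells were dosed with chemical and tPA biomarker levels measured by ELISA 24 hours later. Activity was fitted bidirectionally against DMSO as negative control and baseline.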

Read-out in assay [3]: Interleukin-8 (IL8), CXCL8 (gene 3576)
In words: BSK_CASM3C_IL8: BioMAP Diversity Plus: CASM3C Assay for Interleukin-8 (IL8) Biomarker Activity (AID 2283042).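 Note: IL-8 protein level quantified by ELISA.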 Conditions: primary human coronary artery smooth muscle cells; actives raise or lower the signal.

Read-out in assay [4]: Human Leukocyte Antigen - DR isotype (HLADR), HLA-DRA (gene 3122)
Description: BSK_CASM3C_HLADR: BioMAP Diversity Plus: CASM3C Assay for Human Leukocyte Antigen - DR isotype (HLADR) Biomarker Activity (AID 2283043).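 Note: cell-surface HLA-DR protein level quantified by ELISA.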 Conditions: primary human coronary artery smooth muscle cells; actives raise or lower the signal.

Read-out in assay [5]: Macrophage colony-stimulating factor (MCSF), CSF1 (gene 1435)
In words: BSK_CASM3C_MCSF: BioMAP Diversity Plus: CASM3C Assay for Macrophage colony-stimulating factor (MCSF) Biomarker Activity (AID 2283044).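 Note: M-CSF protein amount quantified by ELISA after 24 h exposure.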 Conditions: primary human coronary artery smooth muscle cells; actives raise or lower the signal.

Read-out in assay [6]: Low-density lipoprotein receptor (LDLR), LDLR (gene 3949)
In words: BSK_CASM3C_LDLR: BioMAP Diversity Plus: CASM3C Assay for Low-density lipoprotein receptor (LDLR) Biomarker Activity (AID 2283045).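 Note: LDLR protein level on the cell surface quantified by ELISA.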 Conditions: primary human coronary artery smooth muscle cells; actives raise or lower the signal.

Read-out in assay [7]: Monocyte Chemoattractant Protein-1 (MCP1), CCL2 (gene 6347)
In words: BSK_CASM3C_MCP1: BioMAP Diversity Plus: CASM3C Assay for Monocyte Chemoattractant Protein-1 (MCP1) Biomarker Activity (AID 2283046).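 Note: MCP-1 level quantified by ELISA 24 h after dosing.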 Conditions: primary human coronary artery smooth muscle cells; actives raise or lower the signal.

Assay [8] is described as follows: BSK_CASM3C_Proliferation: Cell Proliferation Assessment in the BioMAP Diversity Plus: CASM3C Assay (AID 2283047).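 Note: sulforhodamine B total protein stain as relative cell number at 560 nm; sub-confluent cells exposed 48 h before staining; fitted both ways against DMSO so gain or loss of cell number.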 Conditions: primary human coronary artery smooth muscle cells.
Read-out in assay [9]: Monokine induced gamma interferon (MIG), CXCL9 (gene 4283)
Description: BSK_CASM3C_MIG: BioMAP Diversity Plus: CASM3C Assay for Monokine induced gamma interferon (MIG) Biomarker Activity (AID 2283048).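 Note: MIG protein level measured by ELISA.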 The note with it: primary human coronary artery smooth muscle cells; actives raise or lower the signal.

Read-out in assay [10]: serum amyloid A (SAA), SAA1 (gene 6288)
Description: BSK_CASM3C_SAA: BioMAP Diversity Plus: CASM3C Assay for serum amyloid A (SAA) Biomarker Activity (AID 2283049).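 Note: SAA protein level quantified by ELISA.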 Conditions: primary human coronary artery smooth muscle cells; actives raise or lower the signal.

The source made the active and inactive calls. Rule for the calls: active = hit-call score of the fitted dose curve at least 0.9, where 1 is the maximum; inactive = score below 0.9.

The term AC50 denotes the concentration giving half of the maximal activity seen.

Regarding `COCC(=O)N(c1c(C)cccc1C)C(C)C(=O)OC` (centres undefined), the result in assay [1], in assay [2], in [3], in [4], in assay [5] and in assay [6] was inactive. The result in [7], in assay [8], in [9] and in assay [10] was inactive.

Take `COCC(C)N(C(=O)CCl)c1c(C)csc1C` (centres undefined): the outcome in assay [1], in assay [2], in assay [3], in [4], in assay [5] and in assay [6] was inactive. Besides, the outcome in [7], in assay [8], in assay [9] and in assay [10] was inactive.

Turning to `CCN(CC)c1nc(C)cc(OP(=S)(OC)OC)n1`, the outcome in assay [1], in [2], in assay [3], in assay [5], in [6] and in [7] was inactive. The result in assay [8], in assay [9] and in assay [10] was inactive. Further, the AC50 in assay [4] was 11.8 µM (active).

Regarding `CCC(C)n1c(=O)[nH]c(C)c(Br)c1=O` (centres undefined), the result in [1], in assay [2], in assay [3], in assay [4], in assay [5] and in assay [6] was inactive. Moreover, the outcome in assay [7], in assay [8], in assay [9] and in assay [10] was inactive.

As to `CCCCC(C#N)(Cn1cncn1)c1ccc(Cl)cc1` (centres undefined), the outcome in assay [1], in assay [2], in assay [3], in assay [4], in assay [5] and in assay [6] was inactive. In addition, the result in [7], in assay [8], in [9] and in assay [10] was inactive.

On to `CNC(=O)N(C)c1nnc(C(C)(C)C)s1`, for which the result in [1], in [2], in assay [3], in assay [4], in assay [5] and in assay [6] was inactive. Further, the result in [7], in assay [8], in assay [9] and in [10] was inactive.

Turning to `Clc1nc(Cl)nc(Nc2ccccc2Cl)n1`, the result in [1], in assay [2], in assay [3], in [4], in [5] and in assay [6] was inactive. Also, the result in assay [7], in assay [8], in [9] and in assay [10] was inactive.

In the case of `Cc1ccc(N=CN(C)C=Nc2ccc(C)cc2C)c(C)c1`, the AC50 in assay [1] was 30.9 µM (active); in assay [5], 29.6 µM (active); in assay [8], 30.4 µM (active); in assay [10], 28.7 µM (active). Also, the result in assay [2], in assay [3], in assay [4], in assay [6], in assay [7] and in assay [9] was inactive.

In the case of `CC1(C)C(C=C(Cl)Cl)C1C(=O)OC(C#N)c1cccc(Oc2ccccc2)c1` (centres undefined), the result in assay [1], in assay [2], in [3], in assay [4], in assay [5] and in assay [6] was inactive. The outcome in [7], in assay [8], in assay [9] and in [10] was inactive.

Regarding `CC(C)NC(=O)N1CC(=O)N(c2cc(Cl)cc(Cl)c2)C1=O`, the outcome in assay [1], in assay [2], in assay [3], in [4], in [5] and in [6] was inactive. The result in assay [7], in [8], in assay [9] and in [10] was inactive.

Consider `Cc1nc(N(C)C)nc(OC(=O)N(C)C)c1C`, for which the result in assay [1], in assay [2], in assay [3], in [4], in assay [5] and in assay [6] was inactive. In addition, the result in [7], in [8], in [9] and in [10] was inactive.

As for `CCNC(=O)NC(=O)C(C#N)=NOC`, the AC50 in assay [1] is 6.13 µM (active); in assay [7], 1.98 µM (active). In addition, the result in [2], in assay [3], in assay [4], in [5], in [6] and in assay [8] was inactive. Further, the outcome in assay [9] and in assay [10] was inactive.

On to `CC(C)N1C(=O)c2ccccc2NS1(=O)=O`, for which the result in assay [1], in [2], in [3], in assay [4], in assay [5] and in [6] was inactive. For the same compound, the outcome in assay [8], in [9] and in assay [10] was inactive.

Regarding `Clc1cccc(C(Cl)(Cl)Cl)n1`, the result in assay [1], in assay [2], in assay [3], in [4], in assay [5] and in assay [6] was inactive. Further, the outcome in assay [7], in assay [8], in [9] and in assay [10] was inactive.

Consider `CO/N=C(/C1=NOCCO1)c1ccccc1Oc1ncnc(Oc2ccccc2Cl)c1F`, for which the outcome in assay [1], in assay [2], in assay [3], in [4], in [5] and in assay [7] was inactive. The result in assay [9] and in assay [10] was inactive. Also, the results for the concentration at half-maximal activity (AC50) in assay [6] and in assay [8] were 13.5 µM (active) and 12.9 µM (active), respectively.

With `COC(=O)c1c(C(F)F)nc(C(F)(F)F)c(C2=NCCS2)c1CC(C)C`, the result in [1], in assay [2], in assay [3], in assay [4], in [5] and in [6] was inactive. The outcome in assay [7], in [8], in assay [9] and in assay [10] was inactive.

Take `CN/C(=N\[N+](=O)[O-])NCc1cnc(Cl)s1`: the outcome in assay [1], in assay [2], in assay [3], in [4], in [5] and in assay [6] was inactive. Moreover, the outcome in assay [7], in assay [8], in assay [9] and in assay [10] was inactive.

Regarding `COc1cc(OC)nc(NC(=O)NS(=O)(=O)c2ncccc2OCC(F)(F)F)n1`, the outcome in assay [1], in assay [2], in [3], in assay [4], in assay [5] and in assay [6] was inactive. The outcome in [7], in assay [8], in assay [9] and in [10] was inactive.
